# PubChem BioAssay AID588342 (National Center for Advancing Translational Sciences (NCATS), 2011)
# In all, about 360,000 compounds went through this assay and about 25,000 (6.9%) were called active. About 9% were inconclusive and are not listed. The call rests on the fitted dose curve; in most records, active means well fitted inhibition curve with a large enough effect; inconclusive means small, poorly fitted or top-dose-only effect; inactive means flat fitted curve, though single readings scatter. Shown is part of a subset that was picked to be rich in actives. Entries that show only a call come without a potency.
# Biological target: Luciferin 4-monooxygenase (Photinus pyralis) (UniProt P08659)
# Sequence (P08659 whole entry, looked up): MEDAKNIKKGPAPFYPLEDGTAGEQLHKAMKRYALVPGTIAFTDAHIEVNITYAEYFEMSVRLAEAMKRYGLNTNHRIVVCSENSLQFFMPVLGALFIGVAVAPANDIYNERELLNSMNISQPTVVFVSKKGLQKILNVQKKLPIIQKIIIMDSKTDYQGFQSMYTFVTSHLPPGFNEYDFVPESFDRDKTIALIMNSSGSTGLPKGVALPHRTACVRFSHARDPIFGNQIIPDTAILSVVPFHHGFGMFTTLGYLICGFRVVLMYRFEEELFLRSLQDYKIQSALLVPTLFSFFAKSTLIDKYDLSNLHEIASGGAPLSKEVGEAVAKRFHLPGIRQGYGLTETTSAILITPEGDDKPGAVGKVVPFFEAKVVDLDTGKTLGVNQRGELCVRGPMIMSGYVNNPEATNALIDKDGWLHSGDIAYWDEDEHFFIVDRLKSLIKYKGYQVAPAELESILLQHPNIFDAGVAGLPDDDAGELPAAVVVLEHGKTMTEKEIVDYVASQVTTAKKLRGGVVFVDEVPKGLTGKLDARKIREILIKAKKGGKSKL
# Test: qHTS profiling assay for firefly luciferase inhibitor/activator using purifed enzyme and Km concentrations of substrates (counterscreen for miR-21 project); further: nearly all actives have a fitted effect of over 55% in size
# Settings: purified FLuc, luminescence inhibition; series mostly up to 57.5 µM
# Summary of the method: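 Biochemical qHTS of compounds, final roughly 60 µM downward over six points, against 10 nM purified firefly luciferase using Km concentrations of substrates (10 uM D-luciferin, 10 uM ATP) in Tris acetate pH 7.5 buffer; luminescence output.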
# Potency means the concentration at half of the fitted maximal effect.
row,SMILES,Potency
1,CCCN1CCN(CCCNC(=O)c2ccc3nc(Cc4ccccc4)oc3c2)CC1,inactive
2,O=C(Nc1cc(C(F)(F)F)ccc1Cl)c1ccc2c(c1)CCN2S(=O)(=O)c1ccccc1,inactive
3,CCOc1ccc(/C=N\NC(=O)c2c(C)nc3cc(C)ccn23)cc1,inactive
4,O=C(C1CCN(CC2CCCCC2)CC1)N1CCCC1,inactive
5,CC(C)(C)c1ccc(S(=O)(=O)N2CCN(C(=O)c3ccc4c(c3)C(=O)N(Cc3ccncc3)C4=O)CC2)cc1,inactive
6,CCN1C(=O)c2ccccc2Sc2ccc(NC(=O)Cc3ccc(OC)cc3)cc21,inactive
7,N#Cc1ccc(OCC(=O)NC(=O)NC2CCS(=O)(=O)C2)cc1 (stereo not given),inactive
8,CCOc1ccc(NC(=O)c2c(NCc3cccc(OC)c3OC)sc3c2CCC3)cc1,inactive
9,O=C(Nc1ccccc1C(=O)Nc1ccncc1)c1ccc([N+](=O)[O-])cc1,19 µM (active)
10,Cc1cc(NC(=O)CN2CCCC(C)C2)n(-c2nc3ccccc3s2)n1 (stereo not given),inactive
11,Cc1ccc(-n2ncc(C(=O)N(C)Cc3ccccc3)c2-n2cccc2)cc1,inactive
12,O=C(CNC(=O)c1cccnc1)N/N=C/c1cccnc1,inactive
13,COc1ccccc1-c1nnc(C2CCN(C(=O)c3ccc(Cl)cc3)CC2)o1,inactive
14,Cc1cc2c(cc3c(SCc4nc(-c5ccccc5)oc4C)nnc(C)n32)o1,inactive
15,O=C(Nc1ccccc1N1CCN(c2ccccc2)CC1)c1cccc(F)c1,inactive
16,CC(=O)Nc1ccc(NC(=O)COc2ccc(-c3ccccc3)cc2)cc1,inactive
17,COc1ccc(CCNc2nc3c(-c4cccc(F)c4)nnn3c3ccccc23)cc1OC,inactive
18,COc1ccc2ncc3c(-c4ccc(C)c(C)c4)nn(CC(=O)NC4CCCC4)c3c2c1,inactive
19,CCOC(=O)c1ccc(N2C(=O)c3[nH]nc(-c4ccccc4)c3C2c2ccc(C(C)C)cc2)cc1 (stereo not given),inactive
20,Cc1ccc(NC(=O)Nc2sc3nc4n(c(=O)c3c2C)CCC(C)CC4)c(Cl)c1 (stereo not given),inactive
21,Cc1ccc(S(=O)(=O)c2c(Nc3cccc(Cl)c3)sc(C(=O)c3ccc4c(c3)OCO4)c2N)cc1,inactive
22,O=C(Cn1cnc2c(cnn2-c2ccccc2)c1=O)NCc1ccccc1,inactive
23,COc1ccc(/C=C2\SC(=S)N(CC(=O)NNC(=O)c3ccncc3)C2=O)cc1,5.36 µM (active)
24,N#CCC(=O)N/N=C/c1cn(Cc2ccc3ccccc3c2)c2ccccc12,inactive
25,COc1cccc(Cn2c(CNS(=O)(=O)c3ccc(Cl)s3)nc3cccnc32)c1,inactive
26,CCOc1ccc(C(C)NC(=O)CN2C(=O)NC3(CCCCC3)C2=O)cc1OCC (stereo not given),inactive
27,O=C(CSCc1ccc(Cl)cc1)N1CCCCC1,16.9 µM (active)

row,SMILES,Potency
1,Cc1ccc(NC(=O)CSc2nc3c([nH]c4ccccc43)c(=O)n2-c2ccccc2)cc1Cl,inactive
2,CCCCn1c(N)c(N(CCOC)C(=O)c2cccc(S(=O)(=O)N(C)c3ccccc3)c2)c(=O)[nH]c1=O,inactive
3,O=C(N/N=C/c1ccsc1)c1cc(O)cc(O)c1,21.3 µM (active)
4,CCOC(=O)c1c(C)n(S(=O)(=O)c2ccc(C)cc2C)c2ccc(NS(=O)(=O)c3ccc(C)cc3C)cc12,inactive
5,COc1ccc(C2=NS(=O)(=O)N(C)C(C(=O)N(C)Cc3ccccc3)=C2)cc1,inactive
6,COc1ccc(Cl)cc1N(C)C(=O)c1cc2c(=O)oc3ccc(C)cc3c2s1,inactive
7,CNC(=S)N/N=C/c1cn(Cc2ccc(C)cc2)c2ccccc12,inactive
8,CCOc1ccccc1C(=O)NCC(c1ccc(N(C)C)cc1)N1CCCC1 (stereo not given),inactive
9,COc1ccc(CNC(=O)c2ccc3oc(C(C)C)nc3c2)cc1,15.1 µM (active)
10,CC(C)c1ccc(/C=C/C(=O)NNC(=O)c2cccnc2)cc1,12 µM (active)
11,Cc1ccc(-c2nc(C#N)c(NCCCn3ccnc3)o2)cc1,21.3 µM (active)
12,OCCN1CCN(C(=S)c2ccc(-c3ccccc3)cc2)CC1,inactive
13,CCN(Cc1ccccc1)Cc1c(O)ccc2c(=O)c(-c3ccc(Cl)cc3Cl)coc12,inactive
14,Cc1cc(N/N=C\c2ccc(Br)cc2)nc(-n2nc(C)cc2C)n1,inactive
15,CS(=O)(=O)c1ccc2c(c1)SC1=NC(=O)/C(=C/c3ccco3)C(=N)N12,10.7 µM (active)
16,Cc1ccc2occ(/C=N/NC(=O)c3ccccc3C)c(=O)c2c1,inactive
17,Nc1c(-c2ccc(F)cc2)cnn1C1CCS(=O)(=O)C1 (stereo not given),inactive
18,CC(=O)Cn1ncc(N2CCOCC2)c(Br)c1=O,inactive
19,COc1cc(/C=C(/NC(=O)c2ccc(Cl)cc2Cl)C(=O)O)cc(OC)c1OC,inactive
20,CCn1c2ccc(F)cc2c2nnc(SCCN3CCOCC3)nc21,inactive
21,O=C(CCNC(=O)c1ccc([N+](=O)[O-])cc1)NC1CCCCC1,inactive
22,CCc1ccccc1NC(=O)Cc1cn(C)c2ccccc12,inactive
23,O=C(CCOc1ccccc1)N(Cc1cccnc1)c1nc2ccc(Cl)cc2s1,inactive
24,Cc1ccc(-n2c3nc(=O)[nH]c(=O)c-3cc3c(Cl)cccc32)cc1,inactive
25,COC(=O)c1ccccc1NC(=O)Cn1c(=O)cc(C)c2c(C)nn(-c3cccc(Cl)c3C)c21,inactive
26,O=C1/C(=C/c2cccs2)CCC1C1CCCC1 (stereo not given),3.38 µM (active)
27,COc1ccc(OCc2cc(C(=O)NCC3(C)COC3)no2)c(Cl)c1,19 µM (active)

row,SMILES,Potency
1,COc1ccc(CCNC2=C(Cl)C(=O)N(Cc3ccccc3)C2=O)cc1OC,inactive
2,COc1ccc(-c2nnc(SC(C)C(=O)NC3CC3)o2)cc1 (stereo not given),inactive
3,Cc1ccc(CN2CC(C(=O)N3CCN(S(=O)(=O)c4ccccc4)CC3)CC2=O)cc1 (stereo not given),inactive
4,COc1ccccc1N1CCN(C(=O)CSc2nnc(-c3ccoc3C)o2)CC1,inactive
5,CC(=O)c1sc(NC(=O)C2=NN(c3ccccc3)C(=O)CC2)nc1C,inactive
6,CCOc1ccc(NC(=O)CCC(=O)N/N=C/c2ccc([N+](=O)[O-])s2)cc1,inactive
7,CCN(CCCNC(=O)Cn1ncc2c([nH]c3ccccc32)c1=O)c1cccc(C)c1,inactive
8,CCCCNC(=O)C1CCCN(c2nnc(C)c3c(C)n(-c4ccc(Cl)cc4)nc23)C1 (stereo not given),inactive
9,Cc1nn(-c2ccccc2)c(Cl)c1/C=N/NC(=O)c1nn(C)cc1[N+](=O)[O-],10.7 µM (active)
10,CC(=O)c1ccc(NC(=O)c2cc(-c3cccs3)on2)cc1,inactive
11,CCOc1ccc(CCNC(=O)c2cc3c(=O)n(C)c4ccccc4c3n2C)cc1,inactive
12,COc1ccc(Cc2nc3ccc(C(=O)NCc4ccc(OC)cc4OC)cc3o2)cc1,inactive
13,Cc1cccc(N2CCN(C(=O)Cn3ncc4c5ccccc5n(C)c4c3=O)CC2C)c1 (stereo not given),inactive
14,Cc1ccc(SCCSc2ncccn2)cc1,1.69 µM (active)
15,Cc1ccc(NC(=O)NCC(c2cccnc2)N2CCOCC2)cc1 (stereo not given),inactive
16,S=c1[nH]c(-c2cccs2)cn1-c1ccccc1,inactive
17,COc1ccc(OC)c(CNC(=O)c2c3c(nc4ccccc24)C(=O)N(C2CCCCC2)C3)c1,inactive
18,Cc1ccc(OCC(=O)Nc2ccccc2C(=O)NC2CC2)cc1,inactive
19,CCOc1ccc(CNC(=O)C2CCCN(S(=O)(=O)N(CC)c3ccc(OCC)cc3)C2)cc1 (stereo not given),inactive
20,Cc1ccc(OC(=O)c2c(C)nn(-c3ccccc3)c2C)cc1,13.5 µM (active)
21,CC(Sc1ncnc2c1cnn2-c1ccccc1)C(=O)Nc1ccc(N2CCOCC2)cc1 (stereo not given),inactive
22,CC1CCCC(NC(=O)c2cc(S(=O)(=O)N3CCCCC3)ccc2Cl)C1C (stereo not given),inactive
23,CCCn1c(=O)c(C(=O)Nc2cc(C)ccn2)c(O)c2ccccc21,inactive
24,Cc1cc(NC(=O)CC(C)C)cc(-c2nc3ncccc3o2)c1O,inactive
25,COc1ccc(CNC(=O)C(=O)N2CCC3(CC2)OCCN3S(=O)(=O)c2ccc(C)cc2)cc1,inactive
26,Cc1ccc2nc3c(cc(C(=O)NC4CCCCC4)c(=N)n3C(C)C)c(=O)n2c1,inactive
27,CCCN(CCC)CCCNC(=O)Cn1cc2c(n1)-c1c(oc(C(=O)N3CCCC3)c1C)CC2,inactive

row,SMILES,Potency
1,O=C(NC1CCCCC1)c1ccc2c(c1)N(Cc1ccc(Cl)cc1)C(=O)c1ccccc1S2=O (stereo not given),inactive
2,c1cc(-c2nn[nH]n2)ccc1CN1CCCCC1,inactive
3,Cc1ccc(C(=O)NCCc2nnc(SCC(=O)Nc3cccc(C(=O)O)c3)n2C)cc1,10.7 µM (active)
4,CCN(CC(=O)Nc1ccc(OC)cc1)C(=O)c1ccc(=O)n(Cc2ccccc2)n1,inactive
5,NC(=O)c1c(NC(=O)c2ccccc2)sc2c1CCCC2,0.675 µM (active)
6,COc1ccc(C)cc1NC(=O)CN1c2cccc3cccc(c23)S1(=O)=O,inactive
7,Fc1ccc(/C=N/Nc2nc(-c3cccnc3)nc3ccccc23)cc1,2.13 µM (active)
8,Cc1nc2c(-c3ccccc3)c(C)nn2c(C)c1CCC(=O)NCCc1ccccc1,inactive
9,O=C(Nc1ccc(Cl)cc1)c1ccsn1,12 µM (active)
10,CCc1ccccc1NC(=O)c1sc2nc3c(cc2c1N)CN(Cc1ccccc1)CC3,inactive
11,Cc1ccc(N2CC(NC(=O)Cc3cccs3)CC2=O)cc1 (stereo not given),inactive
12,CC1CC(C)CN(C(=O)COC(=O)c2ccc3ncsc3c2)C1 (stereo not given),inactive
13,O=C(Nc1ccc(C(=O)O)c(O)c1)c1ccccc1,15.1 µM (active)
14,Cc1cccc(NS(=O)(=O)c2cc(Cl)ccc2Cl)n1,inactive
15,Cc1ccc(Cn2ccc(NC(=O)C3C4CCC(C4)C3C(=O)O)n2)cc1 (stereo not given),inactive
16,COc1ccccc1CCNC(=O)C1CCN(C(=O)/C=C/c2ccccc2)CC1,21.3 µM (active)
17,CN(CC(=O)NNC(=O)CNC(=O)c1ccccc1Cl)S(=O)(=O)c1ccc(Cl)cc1,inactive
18,COc1ccc(/C=C/C(=O)N2CCCC2)cc1OC,inactive
19,Cc1ccnc(NC(=O)c2ccc(NC(=O)c3ccco3)cc2)c1,10.7 µM (active)
20,C=C(C)CNc1cc(S(=O)(=O)N2CCOCC2)ccc1Oc1ccccc1,inactive
21,Cc1ccnc(NS(=O)(=O)c2ccc(NC(=O)c3oc4ccc(F)cc4c3C)cc2)n1,26.9 µM (active)
22,O=C(Cc1c(F)cccc1Cl)N1CCN(C(=O)c2ccco2)CC1,inactive
23,C=CCn1c(C)cc(C2=NNC(=NCC)SC2)c1C,0.151 µM (active)
24,CC1CCN(C(=O)c2ccc3c(=O)n4c(nc3c2)CCCCC4)CC1,inactive
